Drawing on PubChem BioAssay, this text covers z-score for 35 molecules.

The source made the active and inactive calls.

The target of this experiment is Luciferin 4-monooxygenase (Photinus pyralis) (UniProt P08659). The experiment in a line: inhibition of purified Photinus pyralis luciferase – biochemical, luminescence, purified enzyme, 2006 set, primary screen (AID 1141).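 Note: cell-free assay with purified firefly luciferase at 100 ng per well in PBS; test concentration not given here.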 Conditions: purified firefly luciferase, SteadyGlo luminescence, 30 min; higher = more signal, called active from +8 up or from −8 down.
Sequence of Luciferin 4-monooxygenase (Photinus pyralis) (P08659 whole entry, looked up): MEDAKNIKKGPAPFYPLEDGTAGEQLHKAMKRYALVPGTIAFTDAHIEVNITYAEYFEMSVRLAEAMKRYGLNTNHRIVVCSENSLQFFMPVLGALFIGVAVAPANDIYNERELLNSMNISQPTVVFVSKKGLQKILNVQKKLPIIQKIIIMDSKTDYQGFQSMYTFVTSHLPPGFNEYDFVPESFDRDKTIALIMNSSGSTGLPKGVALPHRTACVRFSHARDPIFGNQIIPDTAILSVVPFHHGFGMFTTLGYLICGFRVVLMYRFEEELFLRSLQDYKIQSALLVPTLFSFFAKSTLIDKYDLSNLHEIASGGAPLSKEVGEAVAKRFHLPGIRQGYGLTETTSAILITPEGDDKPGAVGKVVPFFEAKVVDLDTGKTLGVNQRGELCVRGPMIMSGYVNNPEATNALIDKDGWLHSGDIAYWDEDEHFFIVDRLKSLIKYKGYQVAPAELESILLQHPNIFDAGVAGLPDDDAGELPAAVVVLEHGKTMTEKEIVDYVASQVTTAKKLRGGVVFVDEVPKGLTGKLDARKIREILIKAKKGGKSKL
As to `CC[C@H]1C2=C3C(CC[C@H]4C(OCc5ccc(F)cc5C(F)(F)F)OC[C@](C)([C@@H]34)N(C(=O)OC(C)(C)C)C2)C(COC)C1COC` (stereo not given in full), the z-score is 0.303 (inactive).

Consider `CC(C)N1C(=O)C[C@@](C(=O)NCCCN(C)C)(c2ccc([N+](=O)[O-])cc2)[C@H]1c1ccc(CO)cc1`, for which the z-score was -0.287 (inactive). For `NC(=O)NCC#Cc1ccc2c(c1)[C@]1(C(=O)N2)[C@H](C(=O)NC[C@H](O)c2ccccc2)[C@H]2C(=O)O[C@H](c3ccccc3)[C@H](c3ccccc3)N2[C@@H]1c1ccc(OCCO)cc1`, the z-score was -1.9 (inactive). In the case of `Cc1ccccc1C(O)C1C=CC2C(=O)N(C)C(=O)C2N1N(c1ccccc1)c1ccccc1` (stereo not given), the z-score is -0.609 (inactive). `C=CCC(OC(C)=O)[C@@H]1[C@@H](N(Cc2cc3ccccc3o2)C(=O)c2ccc(C)cc2)c2cc(OCCCO)ccc2N1C(=O)Cc1ccc(OC)cc1` (stereo not given in full): the z-score was -1.37 (inactive). Next, `COC(=O)C1=CC(CCCO)=CC(C2CC2)N(C)C=C1C(=O)OC` (stereo not given): 0.727 (inactive); `COc1cc2c(cc1OC)CN(C(=O)[C@@H]1[C@H]3C(=O)O[C@H](c4ccccc4)[C@H](c4ccccc4)N3[C@H](c3ccc(OCCO)cc3)[C@@]13C(=O)Nc1ccc(C#CC4(O)CCCCCC4)cc13)CC2`: -7.42 (inactive); `COc1cc(OC)c(C(O)C2C=CC3C(=O)N(c4ccccc4)C(=O)C3N2Nc2ccccc2)cc1Br` (stereo not given): -0.229 (inactive).

Turning to `COc1ccc([Si](C)(C)[C@@H]2[C@@H](CC(=O)N(CCO)Cc3ccccc3)O[C@]3(C(=O)N(Cc4cccc(N5C(=O)c6cccc7cccc5c67)c4)c4ccccc43)[C@H]2C)cc1`, the z-score is 0.187 (inactive). Turning to `COC(=O)c1c2oc(c1C(=O)OC)C(=O)N(C)Cc1cn(nn1)C[C@H](Cc1ccccc1)NC(=O)N[C@H](CO)CC2`, the z-score is 0.247 (inactive).

With `O=C(CS)NCCCCCCNC(=O)[C@H]1C[C@H]2C(=O)N[C@@H](Cc3ccccc3)C(=O)N2[C@H]1c1ccc(O)cc1`, the z-score is -1.17 (inactive). `O=C1C2C=CC(C(O)c3ccccc3)N(Nc3ccccc3F)C2C(=O)N1c1ccccc1` (stereo not given): the z-score is 0.541 (inactive). As to `CC(C)(C)N1CC=CC23O[C@@H]4C=CCOC(=O)[C@@H]4[C@H]2C(=O)N(CCCCCCO)[C@@H]3C1=O` (stereo not given in full), the z-score is -0.234 (inactive).

Consider `CCCCO[C@H]1C[C@H]2C(I)=C[C@@H]1C(=O)[C@]21CO1`, for which the z-score was 0.274 (inactive).

As to `C=CCOC(=O)[C@H]1[C@@H]2C(=O)O[C@@H](c3ccccc3)[C@@H](c3ccccc3)N2[C@@H](c2ccc(OCCOC(=O)[C@@H]3C[C@@H]4C(=O)N5CCC[C@H]5C(=O)N4[C@@H]3c3ccc(O)cc3)cc2)[C@]12C(=O)Nc1ccc(I)cc12`, the z-score is -0.873 (inactive). Turning to `C=CCOC(=O)[C@H]1[C@@H]2C(=O)O[C@@H](c3ccccc3)[C@@H](c3ccccc3)N2[C@@H](c2ccc(OCCOC(=O)[C@H]3C[C@H]4C(=O)N[C@@H](CCCCNC(C)=O)C(=O)N4[C@H]3c3ccc(O)cc3)cc2)[C@]12C(=O)Nc1ccccc12`, the z-score is -2.37 (inactive).

`CCOc1cc(C(O)C2C=CC3C(=O)N(C)C(=O)C3N2Nc2ccccc2)ccc1O` (stereo not given): the z-score is -1.2 (inactive). Take `C#CCN([C@@H](Cc1ccc(O)cc1)C(=O)OC)[C@@H](/C=C/C1CC1)[C@H](O)Cc1ccccc1`: the z-score is -0.0396 (inactive). With `O=c1n(-c2ccccc2)c(=O)n2n1CC(COc1ccccc1)=C([C@H](O)CCc1ccccc1)[C@@H]2CO`, the z-score was -1.35 (inactive).

Regarding `CC(=O)NCCCC[C@@H]1NC(=O)[C@H]2C[C@@H](C(=O)NCCCC[N+](C)(C)C)[C@@H](c3cccc(OCCO)c3)N2C1=O`, the z-score is -1.42 (inactive). In the case of `CN1C(=O)C2C=CC(C(O)c3ccccn3)N(N(c3ccccc3)c3ccccc3)C2C1=O` (stereo not given), the z-score is -0.009 (inactive). Next, `C[N+](C)(C)CCCCCCNC(=O)[C@H]1C[C@H]2C(=O)NCC(=O)N2[C@H]1c1ccc(O)cc1`: 0.836 (inactive).

As to `CCCC[C@@H]1C[C@H]1[C@@H](NC(=O)c1cccs1)c1ccc(C(F)(F)F)cc1`, the z-score is 1.2 (inactive). On to `COc1ccc(CCN2C(=O)[C@@]3(Cc4ccccc42)c2ccccc2C(=O)N(Cc2ccccc2OC)[C@H]3c2ccc(CO)cc2)cc1`, for which the z-score is -0.377 (inactive). `C[C@@H]1NC(=O)[C@@]23C(=O)N[C@@H](Cc4ccccc4)C2[C@H](C)[C@@]2(C)O[C@H]2C3/C=C/C/C=C\CNC(=O)[C@@H]2CCCN2C1=O` (stereo not given in full): the z-score is 0.0545 (inactive). Turning to `C=C(/C(=C/C[C@H](OC(C)=O)c1cccc(OCCO)c1)c1cnc2ccccc2c1)C(C)C`, the z-score is -1.19 (inactive). The result for `[N-]=[N+]=NCc1ccccc1[C@H]1OC(c2ccc(OCCCO)cc2)=N[C@@]1(CCS(=O)(=O)c1ccccc1)C(=O)NCC(O)CO` (stereo not given in full) reads -0.986 (inactive); that for `Cc1cc(C)cc(N2C(=O)CSC2c2cccc([N+](=O)[O-])c2)c1` (stereo not given), -0.992 (inactive); that for `COCCOC(=O)N1C(=O)[C@@]2(c3cc(C#CC4(O)CCCCCC4)ccc31)[C@H](c1ccc(O)cc1)N1[C@H](c3ccccc3)[C@H](c3ccccc3)OC(=O)[C@H]1[C@@H]2C(=O)NC[C@H](O)c1ccccc1`, -0.001 (inactive). Regarding `COC(=O)c1cn(C[C@@H](Cc2ccccc2)NC(=O)N[C@H](CO)CCc2oc(C(C)=O)c(C(=O)OC)c2C(=O)OC)nn1`, the z-score was -0.373 (inactive). The result for `COC(=O)[C@@]1(Cc2ccccc2)[C@H]2c3cc(C(=O)N(C)C)n(Cc4c(CO)[nH]cc(C)c4=O)c3C[C@H]2CN1C(=O)c1ccccc1` reads 0.379 (inactive); that for `CC(=O)NCCCC[C@@H]1NC(=O)[C@@H]2C[C@H](C(=O)NCCCC[N+](C)(C)C)[C@H](c3ccc(O)cc3)N2C1=O`, -0.174 (inactive). The result for `COc1ccc([Si](C)(C)[C@@H]2[C@@H](CC(=O)N3Cc4ccccc4C[C@H]3CO)O[C@]3(C(=O)N(C)c4ccccc43)[C@H]2C)cc1` reads -0.497 (inactive); that for `COCCOC(=O)N1C(=O)[C@@]2(c3cc(C#CC4=CCCCC4)ccc31)[C@H](C(N)=O)[C@H]1C(=O)O[C@H](c3ccccc3)[C@H](c3ccccc3)N1[C@@H]2c1ccccc1OCCO`, -0.591 (inactive).

For `COC(=O)[C@@]1(Cc2ccc(OC)cc2)[C@@H]2C(=CC(=O)[C@H]2CC(=O)C(=O)N(C)C)CN1C(=O)c1ccccc1`, the z-score was 2.12 (inactive).
